Experiment [1] has as its target Estrogen receptor beta (Homo sapiens) (UniProt Q92731). The experiment is described as follows: qHTS assay to identify small molecule agonists of the estrogen receptor beta (ER-beta) signaling pathway (AID 1259377; active = well fitted activation curve with a large enough effect in the signal ratio in the repeat runs, not every such curve was filed as active; the % refers to the signal ratio; also: potency is read from the fitted curve at half-maximal effect). The procedure, abridged: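 Reporter cells (HEK293T, ER-beta-UAS-bla) receive compounds or DMSO after a 6 hr pre-incubation. They then incubate 16 hr at 37C/5% CO2, and fluorescence from LiveBLAzer B/G substrate is measured after 2 hours at room temperature.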

Experiment [2] shares this target. The experiment is described as follows: qHTS assay to identify small molecule antagonists of the estrogen receptor beta (ER-beta) signaling pathway (AID 1259378; active = well fitted inhibition curve with a large enough effect in the signal ratio in the repeat runs, not every such curve was filed as active; the % refers to the signal ratio; also: potency is read from the fitted curve at half-maximal effect). The essentials: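 ER-beta-UAS-bla HEK293T cells in 2% charcoal-stripped FBS medium treated with compound plus 1nM final 17-beta-estradiol for 16 hr at 37C. Beta-lactamase reporter read by FRET substrate fluorescence after 2 hours at room temperature.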

The nature of experiment [3]: qHTS assay to identify small molecule agonists of the androgen receptor (AR) signaling pathway in the presence of an antagonist - cell viability counter screen (AID 1259379). Also: nearly all actives have a fitted effect of over 25% in size. Also: potency is read from the fitted curve at half-maximal effect. The essentials: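 Counter screen for cell viability run in parallel with the AR agonist-mode luciferase assay. MDA-kb2 cells were co-treated with nilutamide (3.0uM final) and compounds, then incubated 16 hr at 37C, and CellTiter-Fluor fluorescence was measured.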

Experiment [4] in a line: qHTS assay to identify small molecule agonists of the estrogen receptor beta (ER-beta) signaling pathway - cell viability counter screen (AID 1259380). Also: nearly all actives have a fitted effect of over 30% in size. Also: potency is read from the fitted curve at half-maximal effect. The procedure, abridged:
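In this qHTS counter screen, HEK293T cells carrying an ER-beta/UAS beta-lactamase reporter, grown in 2% charcoal-stripped FBS, received compound for 16 hr; ATP-based CellTiter-Glo luminescence was then read after 30 min at room temperature.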

Experiment [5] in a line: qHTS assay to identify small molecule antagonists of the estrogen receptor beta (ER-beta) signaling pathway - cell viability counter screen (AID 1259382). Also: nearly all actives have a fitted effect of over 55% in size. Also: potency is read from the fitted curve at half-maximal effect. The essentials:
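HEK293T ER-beta-UAS-bla, 2% charcoal-stripped FBS; compounds + 1nM E2 16 hr 37C; CellTiter-Glo luminescence, 30 min RT.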

Experiment [6] can be described thus: qHTS assay to identify small molecule agonists or antagonists of the thyroid stimulating hormone receptor (TSHR) signaling pathway - wild type cell line counter screen (AID 1259384; calls by dose curve). The essentials:
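Wild-type Hek293 cells, 800/well, 18 h at 37C, then compound with Ro20-1724 for 30 min RT. cAMP by HTRF (cAMP-d2/anti-cAMP cryptate), 1 h RT, fluorescence read. 15 concentrations, triplicates.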

For experiment [7], the target named is Thyrotropin receptor (Homo sapiens) (UniProt P16473). The experiment in a line: qHTS assay to identify small molecule antagonists of the thyroid stimulating hormone receptor (TSHR) signaling pathway (AID 1259385; calls by dose curve; also: nearly all actives have a fitted effect of over 20% in size; also: potency is read from the fitted curve at half-maximal effect). The essentials:
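TSHR-HEK293 cells (800/well) plated 18 h, then compounds with Ro20-1724 and TSH at 1.5 ng/mL final, 30 min at room temperature. cAMP quantified by HTRF (cAMP-d2/anti-cAMP-cryptate, 1 h); 15 concentrations in triplicate.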

Experiment [8] in a line: qHTS assay to identify small molecule agonists of the estrogen receptor alpha (ER-alpha) signaling pathway in the presence of an antagonist - cell viability counter screen (AID 1259386).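 Also: series mostly up to about 92 µM; cells exposed to compounds for 22 h at 37 °C before the viability read; nearly all actives have a fitted effect of over 30% in size.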 The procedure, abridged: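 Steps: 5-day stripped-FBS culture; seed and incubate 24hr; add ICI-182,780 (10.0nM final); pin 15-point compound titration; incubate 22hr at 37C; add CellTiter-Fluor at 21hr; read fluorescence.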

Experiment [9] can be described thus: qHTS assay to identify small molecule antagonists of the progesterone receptor (PR) signaling pathway - cell viability counter screen (AID 1346798). Also: nearly all actives have a fitted effect of over 50% in size. Also: potency is read from the fitted curve at half-maximal effect. The procedure, abridged: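 In the same plates used for the beta-lactamase readout, cell viability of compound- and R5020-treated PR-UAS-bla HEK293T cells (16 hr, 37C) was assessed by CellTiter-Glo luminescence.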

Experiment [10] can be described thus: qHTS assay to identify small molecule agonists of the progesterone receptor (PR) signaling pathway - cell viability counter screen (AID 1346799; calls by dose curve; also: nearly all actives have a fitted effect of over 45% in size; also: potency is read from the fitted curve at half-maximal effect). The essentials:
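Multiplexed viability read: CellTiter-Glo luminescence, 30 min RT, following LiveBLAzer FRET measurement on PR-UAS-bla HEK293T cells exposed to compounds 16 hr.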

Experiment [11] can be described thus: qHTS assay to identify small molecule antagonists of the TGF-beta/Smad signaling pathway - cell viability counter screen (AID 1346824). Also: nearly all actives have a fitted effect of over 50% in size. The procedure, abridged: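 SBE-bla HEK 293T cells, incubated overnight, then compound plus 0.25 ng/mL TGF-beta1 (stock added) for 5 hr at 37 C. Viability was read in the same wells by CellTiter-Glo luminescence after 30 min at room temperature.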

Experiment [12] is described as follows: qHTS assay to identify small molecule agonists of the TGF-beta/Smad signaling pathway - cell viability counter screen (AID 1346829). Also: top concentration of the series differs between compounds; nearly all actives have a fitted effect of over 45% in size. The essentials: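 SBE-bla HEK 293T cells plated overnight, compound exposure 5 hr at 37 C. Viability read in the same wells by CellTiter-Glo luminescence after 30 min at room temperature, following the beta-lactamase read.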

Experiment [13] is described as follows: qHTS assay to identify small molecule agonists of the TGF-beta/Smad signaling pathway (AID 1346859; active = well fitted activation curve with a large enough effect in the signal ratio in the repeat runs, not every such curve was filed as active; the % refers to the signal ratio; also: series mostly up to about 77 µM). The essentials: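 Screening used HEK 293T SBE-bla cells at 4,000/well. Test agents: 5 hr, 37 C. Detection: FRET substrate, 2 hr RT, then excitation 405 nm with emissions at 460 and 530 nm.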
For experiment [14], the target named is Thyrotropin-releasing hormone receptor (Homo sapiens) (UniProt P34981). The experiment is described as follows: qHTS assay to identify small molecule antagonists of the thyrotropin-releasing hormone receptor (TRHR) signaling pathway (AID 1346877; active = well fitted inhibition curve with a large enough effect in the repeat runs, not every such curve was filed as active; also: series mostly up to about 51 µM). The essentials: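 Human TRHR in HEK293 cells; inhibition of the intracellular calcium rise triggered by 1 nM TRH was followed by fluorescence over 3 min. Compounds were run at 15 concentrations, three replicates each.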
Sequence of Thyrotropin-releasing hormone receptor (Homo sapiens) (P34981 whole entry, looked up): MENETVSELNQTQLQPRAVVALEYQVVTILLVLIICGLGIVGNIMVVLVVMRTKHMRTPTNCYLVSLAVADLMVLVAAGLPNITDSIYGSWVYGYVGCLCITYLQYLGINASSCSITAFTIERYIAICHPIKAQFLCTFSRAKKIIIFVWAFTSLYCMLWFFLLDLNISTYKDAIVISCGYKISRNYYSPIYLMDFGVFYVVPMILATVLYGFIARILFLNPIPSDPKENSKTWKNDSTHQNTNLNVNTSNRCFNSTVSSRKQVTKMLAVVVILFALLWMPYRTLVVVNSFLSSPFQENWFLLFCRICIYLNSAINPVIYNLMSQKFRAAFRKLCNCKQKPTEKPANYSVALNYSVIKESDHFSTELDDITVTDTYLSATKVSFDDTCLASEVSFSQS

For experiment [15] the target is unchanged. The experiment in a line: qHTS assay to identify small molecule agonists of the thyrotropin-releasing hormone receptor (TRHR) signaling pathway (AID 1346891; calls by dose curve; also: series mostly up to about 58 µM). The essentials:
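Readout was intracellular calcium fluorescence in TRHR-Hek293 cells. Cells were incubated 18 h, dye-loaded 2 h at 37 °C, and treated with compound in agonist mode.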

Experiment [16] can be described thus: Human pregnane X receptor (PXR) small molecule agonists, qHTS cell viability counter screen (AID 1346977). Also: nearly all actives have a fitted effect of over 50% in size. Also: potency is read from the fitted curve at half-maximal effect. The procedure, abridged:
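In each well, the PXR reporter HepG2 line was checked for viability: CellTiter-Fluor reagent added 23hr post-dosing, fluorescence read after 1hr incubation at 37C.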

The target of experiment [17] is Androgen receptor (Homo sapiens) (UniProt P10275). The experiment in a line: qHTS assay to identify small molecule agonists of the androgen receptor (AR) signaling pathway in the presence of an antagonist (AID 1259381; calls by dose curve; also: nearly all actives have a fitted effect of over 15% in size). The essentials: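 AR antagonist background: nilutamide 3.0uM final. Cell line: MDA-kb2, MMTV-driven luciferase, responsive to both AR and GR. Exposure 16hr, 37C, no CO2; ONE-Glo luminescence.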
Sequence of Androgen receptor (Homo sapiens) (P10275 whole entry, looked up): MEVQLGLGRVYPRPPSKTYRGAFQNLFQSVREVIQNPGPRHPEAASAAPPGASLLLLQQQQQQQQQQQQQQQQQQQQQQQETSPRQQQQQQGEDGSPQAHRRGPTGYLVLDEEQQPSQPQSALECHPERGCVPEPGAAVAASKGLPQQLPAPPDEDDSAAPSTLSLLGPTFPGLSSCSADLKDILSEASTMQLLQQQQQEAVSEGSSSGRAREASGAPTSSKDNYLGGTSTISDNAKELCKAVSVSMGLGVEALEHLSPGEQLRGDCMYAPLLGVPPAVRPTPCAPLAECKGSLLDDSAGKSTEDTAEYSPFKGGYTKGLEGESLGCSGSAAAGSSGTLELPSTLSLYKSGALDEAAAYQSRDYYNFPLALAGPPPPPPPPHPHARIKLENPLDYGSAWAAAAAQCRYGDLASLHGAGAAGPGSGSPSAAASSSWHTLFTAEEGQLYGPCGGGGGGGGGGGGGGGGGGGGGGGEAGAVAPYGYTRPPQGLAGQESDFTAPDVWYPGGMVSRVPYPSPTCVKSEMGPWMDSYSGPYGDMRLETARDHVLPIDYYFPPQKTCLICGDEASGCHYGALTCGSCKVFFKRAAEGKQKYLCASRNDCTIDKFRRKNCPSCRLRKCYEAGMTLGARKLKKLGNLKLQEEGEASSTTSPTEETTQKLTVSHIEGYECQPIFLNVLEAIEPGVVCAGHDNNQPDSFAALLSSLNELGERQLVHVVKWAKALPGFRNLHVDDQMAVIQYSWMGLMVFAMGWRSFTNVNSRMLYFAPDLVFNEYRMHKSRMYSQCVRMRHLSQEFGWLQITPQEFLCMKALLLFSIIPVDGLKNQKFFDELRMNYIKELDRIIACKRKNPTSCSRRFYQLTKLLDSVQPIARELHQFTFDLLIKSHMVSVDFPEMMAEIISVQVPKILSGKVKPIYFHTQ

Experiment [18] has as its target Estrogen receptor (Homo sapiens) (UniProt P03372). The experiment in a line: qHTS assay to identify small molecule agonists of the estrogen receptor alpha (ER-alpha) signaling pathway in the presence of an antagonist (AID 1259383; calls by dose curve; also: top concentration of the series differs between compounds; nearly all actives have a fitted effect of over 15% in size). The procedure, abridged:
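ER-alpha agonism measured under antagonist challenge: 10.0nM ICI-182,780 (final) plus compound, 15 concentrations, 22hr, VM7Luc4E2 ERE-luciferase cells. Read by luminescence.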

In experiment [19] the target is Progesterone receptor (Homo sapiens) (UniProt P06401). The experiment is described as follows: qHTS assay to identify small molecule agonists of the progesterone receptor (PR) signaling pathway (AID 1346784; calls by dose curve; also: nearly all actives have a fitted effect of over 30% in size). The procedure, abridged: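 Reporter assay, GripTite PR-UAS-bla HEK 293T cells: 16 hr exposure to DMSO-dissolved compounds at 37C, 5% CO2, in steroid-depleted (2% charcoal-stripped FBS) medium; beta-lactamase measured by FRET fluorescence.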
Sequence of Progesterone receptor (Homo sapiens) (P06401 whole entry, looked up): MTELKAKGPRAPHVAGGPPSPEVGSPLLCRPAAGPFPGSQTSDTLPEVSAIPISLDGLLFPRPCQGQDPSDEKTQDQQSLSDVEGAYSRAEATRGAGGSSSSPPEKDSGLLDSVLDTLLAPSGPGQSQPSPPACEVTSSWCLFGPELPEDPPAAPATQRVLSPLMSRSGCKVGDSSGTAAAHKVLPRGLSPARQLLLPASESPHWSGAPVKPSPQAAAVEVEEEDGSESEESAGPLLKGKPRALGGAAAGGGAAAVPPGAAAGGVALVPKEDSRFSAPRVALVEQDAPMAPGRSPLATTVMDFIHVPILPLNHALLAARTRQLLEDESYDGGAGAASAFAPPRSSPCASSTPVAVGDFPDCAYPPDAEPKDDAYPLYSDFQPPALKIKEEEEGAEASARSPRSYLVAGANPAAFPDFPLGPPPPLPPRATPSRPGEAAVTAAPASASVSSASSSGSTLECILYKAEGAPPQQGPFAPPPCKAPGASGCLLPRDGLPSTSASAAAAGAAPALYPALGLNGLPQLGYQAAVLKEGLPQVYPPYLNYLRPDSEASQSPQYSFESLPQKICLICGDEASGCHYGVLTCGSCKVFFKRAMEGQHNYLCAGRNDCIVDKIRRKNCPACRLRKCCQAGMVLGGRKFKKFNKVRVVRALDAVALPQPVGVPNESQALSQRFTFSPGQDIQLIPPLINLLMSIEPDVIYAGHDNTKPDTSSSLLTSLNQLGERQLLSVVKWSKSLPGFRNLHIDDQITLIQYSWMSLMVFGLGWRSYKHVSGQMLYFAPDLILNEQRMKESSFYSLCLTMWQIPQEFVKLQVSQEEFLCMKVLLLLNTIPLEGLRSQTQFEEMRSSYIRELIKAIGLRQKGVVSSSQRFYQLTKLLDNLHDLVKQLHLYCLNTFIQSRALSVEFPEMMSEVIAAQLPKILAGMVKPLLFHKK

The target is the same in experiment [20]. The experiment is described as follows: qHTS assay to identify small molecule antagonists of the progesterone receptor (PR) signaling pathway (AID 1346795; active = well fitted inhibition curve with a large enough effect in the signal ratio in the repeat runs, not every such curve was filed as active; the % refers to the signal ratio; also: potency is read from the fitted curve at half-maximal effect). The essentials: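 Stimulus R5020 at 1 nM final; cells HEK293T PR-UAS-bla; medium with 2% charcoal-stripped FBS; compound exposure 16 hr at 37C, 5% CO2; detection by FRET beta-lactamase substrate, 2 hr, room temperature.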

From PubChem BioAssay (Tox21) come the findings set out here.

Values joined by “and” are separate entries in the source; they are usually repeats but may differ in a detail not shown here. Identical values can stand only once. Results filed as inconclusive are left out. More than one record can exist for a structure, and the calls need not agree. Active and inactive are the calls of the source. Unless noted, calls follow the shape of the dose curve; as a rule, active = well fitted curve in the direction sought with a large enough effect in the repeat runs; inconclusive = weak or mixed curves; inactive = no such curve, though single readings can be large; an effect the other way counts as inactive or inconclusive.

Sequence of Thyrotropin receptor (Homo sapiens) (P16473 whole entry, looked up): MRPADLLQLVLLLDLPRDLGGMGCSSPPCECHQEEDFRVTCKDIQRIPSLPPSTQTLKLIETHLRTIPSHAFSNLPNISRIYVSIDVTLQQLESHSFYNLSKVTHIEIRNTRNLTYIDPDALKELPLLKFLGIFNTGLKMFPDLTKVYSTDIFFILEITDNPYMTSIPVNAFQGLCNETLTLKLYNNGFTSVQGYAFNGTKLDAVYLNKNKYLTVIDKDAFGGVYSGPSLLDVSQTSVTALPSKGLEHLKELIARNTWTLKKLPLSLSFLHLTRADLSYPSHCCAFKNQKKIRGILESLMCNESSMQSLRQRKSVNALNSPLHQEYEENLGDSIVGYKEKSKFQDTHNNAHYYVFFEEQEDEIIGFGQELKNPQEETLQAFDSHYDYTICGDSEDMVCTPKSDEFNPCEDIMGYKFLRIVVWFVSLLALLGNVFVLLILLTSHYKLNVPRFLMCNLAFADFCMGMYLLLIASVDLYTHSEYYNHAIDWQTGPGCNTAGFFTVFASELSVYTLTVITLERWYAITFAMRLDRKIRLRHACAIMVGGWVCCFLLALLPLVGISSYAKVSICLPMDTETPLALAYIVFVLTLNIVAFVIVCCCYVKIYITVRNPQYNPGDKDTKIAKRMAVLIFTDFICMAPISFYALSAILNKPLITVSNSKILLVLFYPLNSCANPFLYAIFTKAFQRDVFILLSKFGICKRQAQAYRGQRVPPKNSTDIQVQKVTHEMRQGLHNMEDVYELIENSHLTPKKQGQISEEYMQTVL
Sequence of Estrogen receptor beta (Homo sapiens) (Q92731 whole entry, looked up): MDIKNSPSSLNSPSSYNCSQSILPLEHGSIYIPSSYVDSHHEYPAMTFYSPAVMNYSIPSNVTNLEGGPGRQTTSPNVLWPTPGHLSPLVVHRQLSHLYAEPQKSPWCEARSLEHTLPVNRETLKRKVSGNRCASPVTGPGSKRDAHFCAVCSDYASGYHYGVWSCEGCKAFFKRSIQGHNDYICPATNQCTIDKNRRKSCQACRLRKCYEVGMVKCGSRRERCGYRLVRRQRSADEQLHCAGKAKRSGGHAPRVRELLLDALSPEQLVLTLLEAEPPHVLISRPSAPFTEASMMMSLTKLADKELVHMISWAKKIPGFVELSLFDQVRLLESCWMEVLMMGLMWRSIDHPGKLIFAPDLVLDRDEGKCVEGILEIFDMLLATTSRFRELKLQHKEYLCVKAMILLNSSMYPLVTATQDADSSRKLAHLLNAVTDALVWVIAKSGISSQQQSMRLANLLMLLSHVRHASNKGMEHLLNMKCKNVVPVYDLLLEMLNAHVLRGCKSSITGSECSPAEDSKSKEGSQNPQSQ
Sequence of Estrogen receptor (Homo sapiens) (P03372 whole entry, looked up): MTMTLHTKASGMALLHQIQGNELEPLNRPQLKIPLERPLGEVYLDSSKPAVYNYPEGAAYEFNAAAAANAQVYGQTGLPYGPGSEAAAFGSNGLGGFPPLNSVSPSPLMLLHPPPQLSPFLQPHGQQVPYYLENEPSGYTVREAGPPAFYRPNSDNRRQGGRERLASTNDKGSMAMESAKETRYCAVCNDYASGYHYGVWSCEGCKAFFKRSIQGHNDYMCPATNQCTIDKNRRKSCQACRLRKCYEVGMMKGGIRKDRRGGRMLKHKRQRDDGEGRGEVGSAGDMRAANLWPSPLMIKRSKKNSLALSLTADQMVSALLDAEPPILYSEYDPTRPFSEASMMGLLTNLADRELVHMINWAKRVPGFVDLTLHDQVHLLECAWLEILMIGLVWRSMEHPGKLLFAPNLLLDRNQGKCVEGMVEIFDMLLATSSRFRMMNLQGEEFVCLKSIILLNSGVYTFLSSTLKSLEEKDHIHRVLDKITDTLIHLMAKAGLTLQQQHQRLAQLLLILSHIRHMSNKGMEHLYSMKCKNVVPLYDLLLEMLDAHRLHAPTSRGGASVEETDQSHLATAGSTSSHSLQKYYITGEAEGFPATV

Regarding `NNc1ccc(C(=O)O)cc1`, the Potency entry in experiment [1], in experiment [2], in experiment [3], in [4], in [5] and in experiment [7] was “inactive” in each case. The Potency result in experiment [8], in experiment [9], in [10], in experiment [11], in experiment [12] and in experiment [14] was “inactive” each time. Moreover, the Potency entry in experiment [15] and in experiment [16] was “inactive” each time. Further, the molecule was classed as inactive in experiment [6] and in experiment [13].
Turning to `c1ccc2c(c1)c1cccc3ccc4cccc2c4c31`, the Potency in experiment [1] is 60.7 µM (active) and inactive. Moreover, the Potency result in [2], in experiment [3], in [4], in experiment [5], in experiment [18] and in [7] was “inactive” throughout. Besides, the Potency result in experiment [8], in [19], in [20], in experiment [9], in [11] and in experiment [12] was “inactive” throughout. For the same molecule, the Potency entry in experiment [14], in experiment [15] and in experiment [16] was “inactive” throughout. Moreover, the outcome in experiment [17], in experiment [6] and in [13] was inactive.
Turning to `CNCCCC12CCC(c3ccccc31)c1ccccc12`, the Potency entry in experiment [1], in [18], in [8], in experiment [19], in experiment [11] and in experiment [12] was “inactive” throughout. For the same molecule, the Potency entry in experiment [14] and in [15] was “inactive” throughout. In addition, the Potency in experiment [2] is 26.6 µM (active); in [3] it was 54.5 µM (active); in [4] it was 15.4 µM (active) and 29.8 µM (active); in experiment [5], 15.4 µM (active) and 26.6 µM (active); in experiment [9], 13.7 µM (active) and 26.6 µM (active); in experiment [10] it was 19.3 µM (active) and inactive. The Potency in experiment [16] was 27.3 µM (active). For the same molecule, the outcome in experiment [6] and in [13] was inactive.
Consider `CC(C)=CCCC(C)CCO` (stereo not given), for which the Potency entry in experiment [1], in experiment [2], in [3], in [4], in experiment [5] and in experiment [18] was “inactive” each time. The Potency result in [7], in [8], in [19], in experiment [20], in experiment [9] and in [10] was “inactive” throughout. In addition, the Potency result in experiment [11], in experiment [12], in experiment [14], in [15] and in experiment [16] was “inactive” in each case. Further, the molecule was classed as inactive in experiment [6] and in experiment [13].
With `CN(C)CCC=C1c2ccccc2CCc2ccccc21`, the Potency result in experiment [1], in experiment [3], in [8], in [19], in [11] and in [12] was “inactive” each time. Further, the Potency result in experiment [14] and in experiment [15] was “inactive” each time. Moreover, the Potency in experiment [2] is 68.6 µM (active); in [4], 30.6 µM (active) and 26.6 µM (active); in experiment [5], 15.4 µM (active) and 13.7 µM (active) and 26.6 µM (active); in experiment [7], 68.6 µM (active) and 26.6 µM (active); in experiment [20], 54.5 µM (active); in experiment [9], 61.1 µM (active) and 30.6 µM (active) and 16.8 µM (active). Moreover, the Potency in experiment [10] was 54.5 µM (active) and 15.4 µM (active) and 16.8 µM (active); in [16], 44.7 µM (active) and 48.6 µM (active) and 26.6 µM (active). In addition, the molecule was classed as inactive in [6] and in [13].
With `O=C(/C=C/c1ccccc1)OCc1ccccc1`, the Potency result in [1], in experiment [2], in [3], in experiment [4], in experiment [5] and in [7] was “inactive” throughout. Besides, the Potency result in [8], in experiment [19], in experiment [20], in experiment [9], in experiment [11] and in experiment [12] was “inactive” in each case. Further, the Potency entry in experiment [14], in experiment [15] and in experiment [16] was “inactive” in each case. Moreover, the molecule was called inactive in experiment [6] and in experiment [13].
Consider `C=C(C)C(=O)OCCOC(=O)C(=C)C`, for which the Potency entry in experiment [1], in experiment [2], in experiment [3], in [4], in experiment [5] and in experiment [7] was “inactive” in each case. Besides, the Potency result in experiment [8], in experiment [19], in [20], in [9], in experiment [10] and in [11] was “inactive” throughout. Further, the Potency entry in experiment [12], in experiment [14], in experiment [15] and in experiment [16] was “inactive” each time. Further, the outcome in experiment [17], in experiment [6] and in experiment [13] was inactive.
Regarding `Cc1ncc[nH]1`, the Potency entry in [1], in experiment [2], in [3], in experiment [4], in experiment [5] and in experiment [7] was “inactive” throughout. In addition, the Potency entry in experiment [8], in [19], in experiment [20], in [9], in [11] and in experiment [12] was “inactive” in each case. Also, in experiment [16], the Potency result was “inactive”. The outcome in experiment [6] and in experiment [13] was inactive.
